Data as given in publication PMC7819943, “Rice protein-binding microarrays: a tool to detect cis-acting elements near promoter regions in rice”.
Whole data set: some 39,000 sequences, median “fluorescence intensity (a.u.)” near 4,300, cut for the highest 2% near 39,000. The sample as a whole holds a higher share of the highest values than the screen did.

target: T1, OsSMF1 (Oryza sativa, UniProt Q6ZLB0 1-436); test: protein-binding microarray (RPBM); PBS, 2% BSA, 51.3 ng/ul salmon testes DNA, 50 uM zinc acetate, 200 nM TF, 25 C, 1 h; high values mean tight binding; conditions: protein: recombinant; tags: N-terminal polyhistidine and DsRed monomer fusion (pET32a); chain copies: 2; label: CyDye5-dUTP incorporated in the synthesized complementary strand; 3' TTTTT single-stranded linker to array surface; dsDNA, one strand shown
T1 sequence: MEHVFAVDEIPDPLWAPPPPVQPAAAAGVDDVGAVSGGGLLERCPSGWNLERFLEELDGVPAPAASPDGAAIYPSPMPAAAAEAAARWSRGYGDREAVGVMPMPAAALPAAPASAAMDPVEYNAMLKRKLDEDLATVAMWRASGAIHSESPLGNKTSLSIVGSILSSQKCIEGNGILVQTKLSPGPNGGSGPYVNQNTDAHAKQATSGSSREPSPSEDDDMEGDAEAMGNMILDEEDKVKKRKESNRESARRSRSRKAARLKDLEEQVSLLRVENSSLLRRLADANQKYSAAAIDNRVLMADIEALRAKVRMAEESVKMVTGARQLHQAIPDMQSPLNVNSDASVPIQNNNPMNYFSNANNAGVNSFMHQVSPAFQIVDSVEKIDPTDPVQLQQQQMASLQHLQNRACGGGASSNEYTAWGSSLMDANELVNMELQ
Method in brief: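 Polyhistidine-tagged DsRed fusions of transcription factors, joined at the N-terminus, were expressed in E. coli BL21-CodonPlus and isolated on Ni–NTA. They were incubated at 200 nM for 1 h at 25 °C on a custom Agilent array, double-stranded and BSA-blocked, in PBS with 2% BSA, salmon testes DNA and 50 µM zinc acetate. The binding signal is per-feature fluorescence intensity (arbitrary units) read on an Axon 4000B scanner after washing.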

Sequence | binding signal
GAGCAGCCAGCTCGCCAAGCCTAGCCATTCTTGATCTCTTCGGAGTCACCTAGTGCAG | 3280 fluorescence intensity (a.u.)
CGTGAAAGTGCTTCGAAAGGTGTCAGCAGGTGCGCGGAGCCGGAGTCACCTAGTGCAG | 3530 fluorescence intensity (a.u.)
GAATAGAACATGTACAGTGACACATCTGCATTGGAAGCGTCGGAGTCACCTAGTGCAG | 7380 fluorescence intensity (a.u.)
AGGAGGTAGGATAGTTCCCTCCGTAATGGATCGAGGATGTCGGAGTCACCTAGTGCAG | 42000 fluorescence intensity (a.u.)
TTCAGCCTGTCATCGTCAATTCGTCATCAGTTCATCGCTCCGGAGTCACCTAGTGCAG | 5390 fluorescence intensity (a.u.)
TAAACATATATGCATGGATGATGTCATGGAAACATGGATTCGGAGTCACCTAGTGCAG | 4690 fluorescence intensity (a.u.)
ACGCATGGATCCACGTGACGTCACGCCACGTCATCCACCACGGAGTCACCTAGTGCAG | 60800 fluorescence intensity (a.u.)
CTTAGCCGGCTATACGCGGCTACGTTGGCTGACTTGGTAGCGGAGTCACCTAGTGCAG | 4170 fluorescence intensity (a.u.)
ATTTATATTTTAAAATATACTTTTATATGACACTAATTTTCGGAGTCACCTAGTGCAG | 3170 fluorescence intensity (a.u.)
CGACATTAAAGATTATGAATATTATGGGCAAATATAGGTCCGGAGTCACCTAGTGCAG | 57600 fluorescence intensity (a.u.)
GCTGAGCTGAGCTGATATGATCAACACAGTGCAGACTTGGCGGAGTCACCTAGTGCAG | 3710 fluorescence intensity (a.u.)
TCTCGCCTACCACCAAGCTCATCTCGTTTCGTTAGCTACCCGGAGTCACCTAGTGCAG | 41600 fluorescence intensity (a.u.)
ACCAGTACGCATAGCATCATGTTGTTCCTGTGAAAGCATCCGGAGTCACCTAGTGCAG | 3460 fluorescence intensity (a.u.)
TTGCAGCAGAATACTTACCACGACAGAATTTGAGGATCTACGGAGTCACCTAGTGCAG | 29500 fluorescence intensity (a.u.)
GCGCGCCGTCGTGGCGCTGGCGGCCACCACGGTGGTCACCCGGAGTCACCTAGTGCAG | 4120 fluorescence intensity (a.u.)
AACATATTAGAATATCGGTCTTAAATTAAATCCCATATAACGGAGTCACCTAGTGCAG | 29100 fluorescence intensity (a.u.)
CAGGTGGTGGTGGCCATTAGTTAGTGGCAAATGTGGAAGGCGGAGTCACCTAGTGCAG | 3220 fluorescence intensity (a.u.)
AGTTGAGCTCCTTGTCATTGATGAAGCTGCTGCTATTCCACGGAGTCACCTAGTGCAG | 3740 fluorescence intensity (a.u.)
CCAAACTAAGAGTGTTCAAGGGGAGGGGAAAAGAGAAGATCGGAGTCACCTAGTGCAG | 3660 fluorescence intensity (a.u.)
TGGCCCATCAGAGTCAGAGCCGCCGCCGACTCCAGATTCCCGGAGTCACCTAGTGCAG | 3220 fluorescence intensity (a.u.)
ATGTTTCTGCGGCCCGTCATCCGTGTTTGAGTCGGTTATACGGAGTCACCTAGTGCAG | 4220 fluorescence intensity (a.u.)

Sequence | binding signal
ATGCTAGAAAGTCTTATAACCTGAAACGGAGGTAGTAGGACGGAGTCACCTAGTGCAG | 65000 fluorescence intensity (a.u.)
TACTGCATGCGCAAAGAGTTAATCCGTGGGGCTCGTGGGACGGAGTCACCTAGTGCAG | 45300 fluorescence intensity (a.u.)
GAGAGGACGAAGGGAAAGAGAGAGATGGTGATGACGTGGCCGGAGTCACCTAGTGCAG | 31600 fluorescence intensity (a.u.)
GGAATGGATAGTGTTCTCGGAAGGAAATTGGTGCTGATGTCGGAGTCACCTAGTGCAG | 45600 fluorescence intensity (a.u.)
CAGTTGACCGCCACGTAGAACCTGTTCCTCCAGCTCACCACGGAGTCACCTAGTGCAG | 9340 fluorescence intensity (a.u.)
AATCGCGAGATATCCACGTGAGATTGCGCAGCGAGACGCGCGGAGTCACCTAGTGCAG | 5140 fluorescence intensity (a.u.)
CCCACGGGATTGTCGGTCCCTCGTTTTGGTGATGCAGGACCGGAGTCACCTAGTGCAG | 3570 fluorescence intensity (a.u.)
GCCTGTAGCCTGGTGGTTACAAGAGCCTCAGTAGCACCTGCGGAGTCACCTAGTGCAG | 3250 fluorescence intensity (a.u.)
CTATGTTTTACACTTACACTCCTATCAAAATCCTACGTTTCGGAGTCACCTAGTGCAG | 22600 fluorescence intensity (a.u.)
CGGCCGCGTCAGGGAGGACGCCGCGCGGCACTACTTCCGGCGGAGTCACCTAGTGCAG | 3870 fluorescence intensity (a.u.)
CTCTTCTCCACCTCAACATTTAGCCGGCTTATAGCTACTACGGAGTCACCTAGTGCAG | 3960 fluorescence intensity (a.u.)
CTGTGCCGCTCGCTCGTTCGCTCTGTGACTGTACGTACATCGGAGTCACCTAGTGCAG | 4590 fluorescence intensity (a.u.)
AATGGACCACCGTTAGTCCACCAGTCAGCCAACCAATGGCCGGAGTCACCTAGTGCAG | 3360 fluorescence intensity (a.u.)
AAAGTCCGCTCGTGTTATTGGTAATTGAACTACTAAGCTACGGAGTCACCTAGTGCAG | 41300 fluorescence intensity (a.u.)
GCCCAGCGTGCACGGCGCGACGGACTCGCGCGGCACTAGCCGGAGTCACCTAGTGCAG | 5790 fluorescence intensity (a.u.)
GTGGTGTTACGCTACTCGTGCAGTAGTGCCTCATCATGGGCGGAGTCACCTAGTGCAG | 3500 fluorescence intensity (a.u.)
ATTGAAAATTCTCTACTCTTTACACGTGTCCATCATCCCACGGAGTCACCTAGTGCAG | 19100 fluorescence intensity (a.u.)
TCTGTTTAGTTACATCACTGATGGTCTTGATTTCGCAGTGCGGAGTCACCTAGTGCAG | 4040 fluorescence intensity (a.u.)
GAGCAGAAAGACGCGGCTTCTCGAGAGTTCCAAGTTCCAACGGAGTCACCTAGTGCAG | 45200 fluorescence intensity (a.u.)
AGTTTTGTACGCATGTGTGGCGCTGACGTCATGCCCGATCCGGAGTCACCTAGTGCAG | 18000 fluorescence intensity (a.u.)
AAGCGCGCGCCTCGCCACCTCACCCGAAGAAATTCCCCACCGGAGTCACCTAGTGCAG | 4140 fluorescence intensity (a.u.)
